{"source": "PubChem BioAssay (Tox21)", "note": "Inconclusive results are not listed. Active and inactive are the calls of the source. Calls follow the shape of the full dose curve.", "data": [{"assay": "qHTS assay for small molecule agonists of the p53 signaling pathway (AID 651631); also: nearly all actives have a fitted effect of over 15% in size", "details": "HCT-116 p53RE-bla reporter, beta-lactamase FRET ratio, 16 h; series mostly up to 73.3 µM", "description": "U.S. Tox21 Program National Center for Advancing Translational Sciences [NCATS] NIH Chemical Genomics Center [NCGC] U.S. Environmental Protection Agency [EPA] National Institutes of Environmental Health Sciences [NIEHS] National Toxicology Program [NTP] U.S. Food and Drug Administration [FDA] Tox21 Assay Overview: p53, a tumor suppressor protein, is activated following cellular insult, including DNA damage and other cellular stresses. The activation of p53 regulates cell fate by inducing DNA repair, cell cycle arrest, apoptosis, or cellular senescence. The activation of p53, therefore, is a good indicator of DNA damage and other cellular stresses. The CellSensor p53RE-bla HCT-116 cell line (Invitrogen) contains a stably integrated beta-lactamase reporter gene under control of the p53 response elements. The activation of the reporter gene under culture conditions can be detected by fluorescence intensity. This cell line was used to screen the Tox21 compound library in a 1536-well plate format and to identify agonists that activate the p53 signaling pathway.\nTox21 Assay Protocol Summary: The p53RE-bla cells were dispensed at 4,000 cells/5 ul/well in 1536-well black wall/clear bottom plates using a Multidrop dispenser. After the assay plates were incubated at a 37 C/5% CO2 incubator for 5 hours, 23 nL of compounds dissolved in DMSO, positive controls or DMSO only was transferred to the assay plate by a pin tool. The plates were incubated at 37 C for 16 hours. After 1 uL of LiveBLAzerTM B/G FRET substrate was added using a Flying Reagent Dispenser, the plates were incubated at room temperature for 2 hours, and fluorescence intensity was measured by an Envision plate reader.", "values": [{"smiles": "CCN(CC)c1ccccc1", "outcome": "inactive"}, {"smiles": "COP(N)(=O)SC", "note": "(stereo not given)", "outcome": "inactive"}, {"smiles": "CCc1cccc(C)c1N(C(=O)CCl)C(C)COC", "note": "(stereo not given)", "outcome": "inactive"}, {"smiles": "Cc1ccc(N)cc1N", "outcome": "inactive"}, {"smiles": "c1ccc(-c2ccccc2)cc1", "outcome": "inactive"}, {"smiles": "CCCCCCCCCCCC#N", "outcome": "inactive"}, {"smiles": "O=[N+]([O-])c1ccc([As](=O)(O)O)cc1", "outcome": "inactive"}, {"smiles": "CC(C)(C)C(O)(CCc1ccc(Cl)cc1)Cn1cncn1", "note": "(stereo not given)", "outcome": "inactive"}, {"smiles": "Cc1cc(Cl)ccc1O", "outcome": "inactive"}, {"smiles": "O=c1[nH]c(=O)[nH]c(=O)[nH]1", "outcome": "inactive"}, {"smiles": "CC(C)OC(=O)Nc1ccccc1", "outcome": "inactive"}, {"smiles": "C=CCO", "outcome": "inactive"}, {"smiles": "CC(C)(C)OOC(=O)c1ccccc1", "outcome": "inactive"}, {"smiles": "O=c1ccc(=O)[nH][nH]1", "outcome": "inactive"}, {"smiles": "C#CC(C)(C)NC(=O)c1cc(Cl)cc(Cl)c1", "outcome": "inactive"}, {"smiles": "CCN(CC)CCO", "outcome": "inactive"}, {"smiles": "CCC12COCN1COC2", "outcome": "inactive"}, {"smiles": "CCOP(OCC)OCC", "outcome": "inactive"}, {"smiles": "c1ccc2c(c1)Oc1ccccc1O2", "outcome": "inactive"}, {"smiles": "CN(C)N=O", "outcome": "inactive"}, {"smiles": "Cn1cc(-c2ccccc2)c(=O)c(-c2cccc(C(F)(F)F)c2)c1", "outcome": "inactive"}, {"smiles": "CC(C)(C)OOC(C)(C)C", "outcome": "inactive"}, {"smiles": "CC1OC(C)OC(C)O1", "note": "(stereo not given)", "outcome": "inactive"}, {"smiles": "COC(=O)NC(=S)Nc1ccccc1NC(=S)NC(=O)OC", "outcome": "inactive"}, {"smiles": "COC(=O)NS(=O)(=O)c1ccc(N)cc1", "outcome": "inactive"}, {"smiles": "c1ccc2c(c1)oc1ccccc12", "outcome": "inactive"}, {"smiles": "CCCCOC(=O)c1ccccc1C(=O)OCCCC", "outcome": "inactive"}, {"smiles": "BrCCBr", "outcome": "inactive"}, {"smiles": "CN(C)[C@@H]1C(=O)C(C(N)=O)=C(O)[C@@]2(O)C(=O)C3=C(O)c4c(O)cccc4[C@@](C)(O)[C@H]3C[C@@H]12", "outcome": "inactive"}, {"smiles": "CCCC1COC(Cn2cncn2)(c2ccc(Cl)cc2Cl)O1", "note": "(stereo not given)", "outcome": "inactive"}, {"smiles": "CON(C)C(=O)Nc1ccc(Cl)c(Cl)c1", "outcome": "inactive"}, {"smiles": "[N-]=[N+]=[N-]", "outcome": "inactive"}, {"smiles": "O=C(NC(=O)c1c(F)cccc1F)Nc1cc(Cl)c(OC(F)(F)C(F)C(F)(F)F)cc1Cl", "note": "(stereo not given)", "outcome": "inactive"}, {"smiles": "CC(Oc1ccc(Cl)cc1Cl)C(=O)O", "note": "(stereo not given)", "outcome": "inactive"}, {"smiles": "[O-][Cl+2]([O-])O", "outcome": "inactive"}, {"smiles": "CCCCN(CC)C(=O)SCCC", "outcome": "inactive"}, {"smiles": "Cc1cc(-c2cc(C)c(N)c(C)c2)cc(C)c1N", "outcome": "inactive"}, {"smiles": "Nc1ccc(Cc2ccc(N)cc2)cc1", "outcome": "inactive"}, {"smiles": "O=S(=O)(c1ccc(O)cc1)c1ccc(O)cc1", "outcome": "inactive"}, {"smiles": "O=NN1CCCC1", "outcome": "inactive"}]}]}
